# Screening data: PubChem, several laboratories
# CR mimetic SO – lowers age-related superoxide in aged yeast cells | S. cerevisiae aged cells, superoxide DHE fluorescence; active compounds read low | superoxide response (% of plate mean), % at 10 µM | 330,000 tested, 0.18% active | AID 2690;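 active means superoxide response under a set limit, about three screen SD below normal, cut at about 65% in these data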;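 further: yeast aged for seven days with compound at 30 °C before DHE staining; 100% = average MFI of all compound-treated wells on the plate with controls excluded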
# SKKanGAS inh – SKKanGAS growth inhibition; S. pyogenes SKKanGAS, kanamycin growth, BacTiter-Glo, 6 h; inhibition, % at 7.5 µM; 300,000 tested, 1.3% active; AID 1662;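 active means mean replicate score, as percent of positive control median, at least 50; inconclusive means mean below 50 but one replicate at or above 50; inactive means mean and every replicate below 50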;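 further: strain carries kanamycin resistance gene driven by streptokinase promoter and grows in 40 µg/ml kanamycin; loss of luminescence reflects streptokinase promoter inhibition or plain growth inhibition; 0% = median of DMSO wells and 100% = positive control at its reference dose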
# Platelet DG rel – modulates dense granule release in human platelets | human platelet-rich plasma, SFLLRN dense granule ATP release, luminescence | inhibition, %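 (compounds screened at 7.5 µM in platelet-rich plasma)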 | 300,000 tested, 0.22% active | AID 1663;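 active means mean replicate score, as percent of positive control, at or above 50; inconclusive means mean below 50 but at least one replicate at or above 50; inactive means mean and every replicate below 50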
# Calb FLC – C. albicans growth modulation with fluconazole | AID 1979 | growth inhibition, % (concentration not given with the values) | C. albicans CaCi-2 (fluconazole-resistant clinical isolate) + fluconazole, Alamar Blue growth, 48 h | 300,000 tested, 0.57% active;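 active means growth inhibition above about 58% in most replicates, limit read from the data, passing the limit was not always enough; inconclusive means exactly half the replicates above a set limit; inactive means most replicates below a set limit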;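 further: all wells also contain fluconazole at 8 µg/ml as a sub-toxic cotreatment; 0% = median of DMSO wells and 100% = median of geldanamycin control wells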
# PolyA inhibitor – blocks polyadenylation in yeast reporter cells; AID 1875; S. cerevisiae SKY197-pL101 polyadenylation reporter, beta-gal luminescence; efflux-impaired pdr1/pdr3 knockout yeast; score 100 = 6 SD above DMSO; 300,000 tested, 0.02% active; activity score, % at 12 µM;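 active means lowest replicate activity score at least 50, where 100 means six control SD above control mean; inconclusive means lowest score under 50 but half or more replicates reach 50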;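 further: yeast exposed to compound for 9 h at 30 °C; higher score means more reporter readthrough which indicates perturbed polyadenylation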
# Superoxide pick – yeast aging superoxide inhibition, cherry pick confirmation. superoxide response (% of plate), % at 10 µM. S. cerevisiae aging, superoxide DHE fluorescence; active compounds read low. 850 tested, 1% active. AID 434994. shares compounds with CR mimetic SO;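 active means superoxide signal below 65% of the plate average of sample wells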;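 further: cells aged with compound for 7 days at 30 degrees C before staining; 100% equals mean DHE fluorescence of all compound wells on the plate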
# DHE counter – DHE fluorescence interference, counter-screen artifact | S. cerevisiae BY4741, flow cytometry; active compounds read low | fluorescence response, % at 10 µM | 850 tested, under 10 active | shares compounds with CR mimetic SO;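 active means fluorescence response below 15%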;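 further: percent of the mean fluorescence averaged over all compound wells on the plate; lower means stronger quenching of DHE signal or ROS scavenging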
# An asterisk follows results filed as active; ? = inconclusive; . = not tested or not shown. Hits are enriched below; roughly 2% of the tested compounds scored in any of these assays.
SMILES,CR mimetic SO,SKKanGAS inh,Platelet DG rel,Calb FLC,PolyA inhibitor,others
O=C(Nc1ccccc1)/C(=C/c1cccnc1)NC(=O)c1ccco1,62*,1,-9,2,0,Superoxide pick=113;DHE counter=101
CCOC(=O)c1cccc2c(=O)c(C(=O)c3ccc(Cl)cc3)c(C(=O)OC)[nH]c12,112,-1,-12,7,-15,
NC(=O)CC1C(=O)N(c2ccc(Cl)cc2)C(=S)N1NC(=O)c1cccc(F)c1 (stereo unspecified),21*,2,2,-14,-18,Superoxide pick=99;DHE counter=107
CC(C)(C)c1ccc(/C=C/C(=O)c2ccc(NC3=NCCCS3)cc2)cc1,46*,.,6,.,.,Superoxide pick=113;DHE counter=122
COc1ccc([C@H]2CC(=O)C=C(c3ccc(Cl)c(F)c3)C2)cc1,95,.,.,.,.,
O=C(O)c1ccccc1C(=O)Nc1cccc([N+](=O)[O-])c1,141,-2,-6,-2,-8,
Cc1cc(N)n2nc(C)c(-c3ccc(Cl)cc3)c2n1,97,-6,-10,4,-18,
CC(=O)Nc1ccc2c(c1)nc1n2CCN(C(C)c2ccccc2)C1 (stereo unspecified),93,-3,2,6,14,
O=C(C[C@@H]1C/C=C\C[C@H](NC(=O)OCC2c3ccccc3-c3ccccc32)C(=O)O[C@H](c2ccccc2)CNC1=O)NCCO,129,.,.,.,.,
Nc1nc(-c2ccccc2)c(N=Nc2ccccc2Cl)s1,120,-6,5,101*,-32,
Cc1ccc(C(=O)N2CCN(c3ncccn3)CC2)cc1,65*,-4,-4,-10,1,Superoxide pick=97;DHE counter=93
O=C(/C=C/c1ccc(Cl)cc1)c1cccnc1,119,14,.,-3,-26,
Cc1ccc(S(=O)(=O)N2CCCC2)cc1C(=O)O,111,-1,-2,-26,3,Superoxide pick=92;DHE counter=93
Cc1ccc(C(=O)NNC(=O)c2cccc(C)c2)cc1,89,-5,-2,-3,-7,
O=C(O)C1CCCN1S(=O)(=O)c1ccc(F)cc1 (stereo unspecified),104,2,-6,-5,17,Superoxide pick=96;DHE counter=91
CCCc1ccc(C(=O)NNC(=O)c2ccc(Br)cc2)cc1,100,12,-4,16,10,
Cc1cccc(Nc2nc(-c3ccc(O)c(O)c3)cs2)n1,98,2,-2,-26,12,
CC1(C)CC(N2CN(C3CCCCC3)CC2=O)CC(C)(C)N1,61*,1,-44,35,7,Superoxide pick=118;DHE counter=110
CC(Sc1ccc(Cl)cc1)C(=O)NCc1ccc2c(c1)OCO2 (stereo unspecified),95,0,-2,97*,-16,
Cc1nc2ccccc2c(=O)n1NC(=O)Cc1ccc([N+](=O)[O-])cc1,100,-1,9,-35,3,
O=C(N/N=C/c1cc([N+](=O)[O-])ccc1O)c1ccc(COc2ccc3c(c2)CCC3)o1,92,21,1,93*,-22,
O=C(c1ccc(Cl)cc1)N1CCN(c2ccc(F)cc2)CC1,71,4,-2,-13,-2,Superoxide pick=89;DHE counter=103
Cc1csc(Nc2ccccc2C(F)(F)F)n1,64*,9,-2,-11,-1,Superoxide pick=108;DHE counter=101
CCOc1ccc(NC(=O)CSc2nnc(Cc3ccccc3)c(=O)n2N)cc1,106,55*,6,-3,?,
N=c1oc2cc(O)ccc2cc1C(=O)Nc1ccc(Cl)cc1,50*,11,-5,0,1,Superoxide pick=96;DHE counter=65
SMILES,CR mimetic SO,SKKanGAS inh,Platelet DG rel,Calb FLC,PolyA inhibitor,others
COc1ccc(/C=N/Nc2nc(-c3cccnc3)nc3ccccc23)cc1OC,100,2,7,-3,6,
Cc1ccc(NC(=O)c2noc(C(C)C)c2[N+](=O)[O-])cc1,98,9,-4,92*,12,
CCN(CC)S(=O)(=O)c1ccc(N2CCCC2)c(NC(=O)Cc2ccc(OC)cc2)c1,98,-5,-3,-28,-6,Superoxide pick=105;DHE counter=93
CSCCC(NC(=O)c1ccccc1Br)C(=O)NCc1ccc(F)cc1 (stereo unspecified),23*,2,2,-12,11,Superoxide pick=88;DHE counter=109
Cc1cccnc1NCc1ccc(O)c2ncccc12,105,67*,1,-27,-5,
CC(C)=CCCC1(C)C=Cc2c(c(C)cc3c2[nH]c2cc(O)ccc23)O1 (stereo unspecified),106,107*,-1,7,-6,
COc1c(S(=O)(=O)Nc2cccnc2)ccc(Cl)c1Cl,88,2,10,-4,32,
COc1ccc(OC)c(CCNC(=O)C(=O)Nc2ccc3nc4n(c(=O)c3c2)CCCCC4)c1,101,57*,6,1,7,
CC(=O)NCC1CCN(C(=O)C2CCC(=O)N(CCc3cccc(F)c3)C2)CC1 (stereo unspecified),91,-1,-6,3,-12,
CCOc1cc(C)c(S(=O)(=O)N2CCCC2)cc1C,65*,6,-1,-1,-23,Superoxide pick=89;DHE counter=106
O=c1cc(CN2CCN(c3ccccc3)CC2)c2cc(O)c(-c3ccccc3)cc2o1,99,16,14,-29,-1,
CCOC(=O)N1CCN(Cc2nc(-c3cccc(C)c3)no2)CC1,64*,-9,2,-6,-10,Superoxide pick=110;DHE counter=109
CC(=O)N1CCC2(CC1)NC(=O)N(c1ccccc1)N2,81,12,-9,7,-7,
Cc1ccc(NC(=O)CCc2c(C)[nH]c(=O)c(C#N)c2C)cc1,89,-3,30,5,-7,
O=C(NC1CCCCCCC1)c1cc([N+](=O)[O-])ccc1Cl,63*,7,1,-12,-6,Superoxide pick=101;DHE counter=92
Cc1ccc(NC(=S)N(Cc2ccc(Br)cc2)Cc2ccc(C(=O)O)cc2)cc1C,110,53*,-3,13,0,
COc1cccc(NC(C(=O)Nc2cccc(C(C)=O)c2)c2ccccc2)c1 (stereo unspecified),60*,8,5,21,7,Superoxide pick=94;DHE counter=106
CC(C)OC(=O)CSc1nnc(-c2ccc(Cl)cc2Cl)o1,107,4,-33,26,-3,Superoxide pick=93;DHE counter=92
COCCn1cnnc1SCC(=O)Nc1cc(OC)c([N+](=O)[O-])cc1C,110,5,-1,114*,17,
COc1ccc(-n2c(C)cc(C(=O)CN3CCC(C)CC3)c2C)cc1,65*,7,-1,-21,-6,Superoxide pick=104;DHE counter=89
Cc1ccc(NC(=O)CSCC(=O)OCc2cc(=O)oc3cc(O)ccc23)c(C)c1,98,4,-2,-1,?,
